Test results: PubChem BioAssay (Tox21)
Records with an inconclusive call do not appear. The source made the active and inactive calls. Unless noted, calls follow the shape of the dose curve; as a rule, active = well fitted curve in the direction sought with a large enough effect in the repeat runs; inconclusive = weak or mixed curves; inactive = no such curve, though single readings can be large; an effect the other way counts as inactive or inconclusive.

Tests used:
[1] = qHTS assay for small molecule agonists of the p53 signaling pathway (AID 651631; calls by dose curve; also: nearly all actives have a fitted effect of over 15% in size; also: potency is read from the fitted curve at half-maximal effect)
Method in brief: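 Quantitative high-throughput format: 4,000 p53RE-bla HCT-116 cells/well, 5 h pre-incubation, 16 h compound exposure at 37 °C, 2 h room-temperature substrate step, fluorescence intensity measured.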

[2] = qHTS assay for small molecules that induce genotoxicity in human embryonic kidney cells expressing luciferase-tagged ATAD5 (AID 651632); also: nearly all actives have a fitted effect of over 15% in size; also: potency is read from the fitted curve at half-maximal effect
Method in brief: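 Quantitative HTS in HEK293T expressing luciferase-tagged ATAD5, whose levels rise upon DNA damage. Exposure ran 16 hr at 37C and 5% CO2, with luminescence read 30 min after Amplite addition at room temperature.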

[3] = qHTS assay for small molecule agonists of the p53 signaling pathway - cell viability (AID 651633; calls by dose curve; also: nearly all actives have a fitted effect of over 30% in size; also: potency is read from the fitted curve at half-maximal effect)
Method in brief: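 Viability counter-read: CellTiter-Glo luminescence (30 min, room temperature) in the same p53RE-bla plates. These plates had been exposed to compounds for 16 h at 37 C.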

[4] = qHTS assay for small molecules that induce genotoxicity in human embryonic kidney cells expressing luciferase-tagged ATAD5 - cell viability (AID 651634; calls by dose curve; also: nearly all actives have a fitted effect of over 25% in size; also: potency is read from the fitted curve at half-maximal effect)
Method in brief: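 After 15.5 hr incubation with compound at 37C, 5% CO2, HEK293T ATAD5-luciferase cells received CellTiter-Fluor reagent; fluorescence intensity was quantified following 30 min at 37C.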

[5] = qHTS assay for small molecule disruptors of the mitochondrial membrane potential - cell viability (AID 720634; calls by dose curve;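 also: human HepG2 liver cancer cells; series mostly up to about 83 µM; nearly all actives have a fitted effect of over 20% in size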)
Method in brief: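 ATP-based luminescent viability readout (CellTiter-Glo, 30 min, room temperature) in HepG2 cells multiplexed with the m-MPI membrane potential dye; compound exposure lasted 1 hr at 37 C.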

[6] = qHTS assay for small molecule disruptors of the mitochondrial membrane potential (AID 720635)
Method in brief: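 Mitochondrial membrane potential tracked with Mito-MPS dye, red aggregates (ex 540/em 590 nm) against green monomers (ex 490/em 535 nm). Compound treatment 1 hr at 37C, dye 30 min in HepG2.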

[7] = qHTS assay to test for compound auto fluorescence at 590 nm (red) in HepG2 cells (AID 720674)
Method in brief: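 1 hr compound incubation on HepG2 cells, 37 C, 5% CO2; plate read ex 540 nm / em 590 nm; intensities reported as Rose Bengal sodium equivalents.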

[8] = qHTS assay to test for compound auto fluorescence at 535 nm (green) in HepG2 cells (AID 720675)
[9] = qHTS assay to test for compound auto fluorescence at 460 nm (blue) in HEK293 cells (AID 720678)
Method in brief: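 HEK293 cells (2,000/well, medium with 10% dialyzed FBS) attached 4-5 hr, then exposed to compound overnight at 37C, 5% CO2. Blue fluorescence read at 405/460 nm, with triamterene as reference fluorophore.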

[10] = qHTS assay to test for compound auto fluorescence at 590 nm (red) in HEK293 cells (AID 720679)
Method in brief: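 HEK293 cells (2,000/well, 10% dialyzed FBS) attached 4-5 hr, then dosed with compound or DMSO and incubated overnight at 37C, 5% CO2. Red fluorescence read at 540/590 nm, Rose Bengal sodium as reference fluorophore.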

[11] = qHTS assay to test for compound auto fluorescence at 535 nm (green) in HEK293 cells (AID 720680)
[12] = qHTS assay to test for compound auto fluorescence at 460 nm (blue) in HEK293 cell free culture (AID 720681)
Method in brief: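 Blue fluorescence (Ex 405/Em 460 nm, triamterene-equivalent) was read immediately after pin transfer of compound or DMSO into medium (DMEM, 10% FBS) without cells.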

[13] = qHTS assay to test for compound auto fluorescence at 535 nm (green) in HEK293 cell free culture (AID 720682)
Method in brief: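 Measurement is a direct plate read of green fluorescence (485 nm in, 535 nm out) after compound addition to serum-supplemented DMEM lacking cells, with fluorescein used to express intensities.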

[14] = qHTS assay to test for compound auto fluorescence at 590 nm (red) in HEK293 cell free culture (AID 720683)
Method in brief: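 Red-channel autofluorescence of compounds in culture medium (DMEM, 10% FBS), no cells, measured at 540/590 nm. Rose Bengal sodium is the reference fluorophore for equivalence.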

[15] = qHTS assay to test for compound auto fluorescence at 590 nm (red) in HepG2 cell free culture (AID 720684)
Method in brief: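 Cell-free; medium MEM + 10% FBS; compound or DMSO added by pintool; read Ex 540/Em 590 nm; Rose Bengal sodium as red reference fluorophore.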

[16] = qHTS assay to test for compound auto fluorescence at 460 nm (blue) in HepG2 cell free culture (AID 720685)
Method in brief: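 Cell-free plates of MEM plus 10% FBS received 23 nL compound or DMSO vehicle; blue-channel (405/460 nm) intensity scored against triamterene as reference fluorophore.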

[17] = qHTS assay to test for compound auto fluorescence at 535 nm (green) in HepG2 cell free culture (AID 720686)
[18] = qHTS assay to test for compound auto fluorescence at 460 nm (blue) in HepG2 cells (AID 720687)
Method in brief: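 Blue-channel autofluorescence (Ex/Em 405/460 nm, triamterene-equivalent) was measured after 1 hr compound exposure at 37 C, 5% CO2. Cells were HepG2, plated overnight at 37 C in MEM plus 10% FBS.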

[19] = target: Glucocorticoid receptor (Homo sapiens) (UniProt P04150); assay: qHTS assay to identify small molecule agonists of the glucocorticoid receptor (GR) signaling pathway (AID 720691; active = well fitted activation curve with a large enough effect in the signal ratio in the repeat runs, not every such curve was filed as active; the % refers to the signal ratio)
Chain of Glucocorticoid receptor (Homo sapiens) (P04150 whole entry, looked up): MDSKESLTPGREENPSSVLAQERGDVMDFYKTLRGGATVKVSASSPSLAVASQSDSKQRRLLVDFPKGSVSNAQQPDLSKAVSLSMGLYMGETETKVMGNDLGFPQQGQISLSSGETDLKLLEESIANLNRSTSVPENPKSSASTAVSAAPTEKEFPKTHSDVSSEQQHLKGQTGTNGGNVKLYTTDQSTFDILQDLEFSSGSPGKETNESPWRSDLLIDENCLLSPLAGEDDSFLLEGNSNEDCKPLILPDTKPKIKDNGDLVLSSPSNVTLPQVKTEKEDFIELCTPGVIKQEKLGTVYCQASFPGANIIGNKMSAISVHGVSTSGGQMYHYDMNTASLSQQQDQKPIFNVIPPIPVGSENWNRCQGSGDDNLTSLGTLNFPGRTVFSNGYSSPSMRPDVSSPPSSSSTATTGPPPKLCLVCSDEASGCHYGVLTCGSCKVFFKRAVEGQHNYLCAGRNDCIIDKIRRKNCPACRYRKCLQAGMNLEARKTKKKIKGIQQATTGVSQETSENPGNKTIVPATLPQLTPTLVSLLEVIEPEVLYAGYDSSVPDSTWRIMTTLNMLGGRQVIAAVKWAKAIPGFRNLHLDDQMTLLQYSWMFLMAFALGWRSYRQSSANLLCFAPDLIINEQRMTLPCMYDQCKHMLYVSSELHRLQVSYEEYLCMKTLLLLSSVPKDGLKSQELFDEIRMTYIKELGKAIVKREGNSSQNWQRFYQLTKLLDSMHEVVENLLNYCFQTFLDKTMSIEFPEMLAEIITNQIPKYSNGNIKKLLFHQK
Method in brief: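 Cells: GR-bla HeLa, endogenous GR with stably integrated GRE-beta-lactamase reporter. Treatment 18 h, 37 C, compounds delivered in DMSO. Detection via LiveBLAzer B/G FRET substrate, 2 h RT, fluorescence intensity.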

[20] = target: Glucocorticoid receptor (Homo sapiens) (UniProt P04150); assay: qHTS assay to identify small molecule antagonists of the glucocorticoid receptor (GR) signaling pathway (AID 720692; active = well fitted inhibition curve with a large enough effect in the signal ratio in the repeat runs, not every such curve was filed as active; the % refers to the signal ratio)
Method in brief: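 Quantitative HTS in antagonist format: HeLa cells expressing endogenous GR and a stably integrated GRE-bla reporter, stimulated with 5 nM dexamethasone (final) alongside test compounds for 18 h.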
% is scaled to controls: 0 for no effect and ±100 for the full control effect.

C[C@@H](O)[C@H]1C(=O)N2C(C(=O)O)=C([C@H]3CCCO3)S[C@H]12
inactive: Potency [1] | Potency [2] | Potency [3] | Potency [4] | Potency [5] | Potency [6] | outcome [7] | outcome [8] | Potency [9] | outcome [10] | outcome [11] | Potency [12] | outcome [13] | outcome [14] | outcome [15] | Potency [16] | outcome [17] | Potency [18]

OC(CCN1CCCC1)(c1ccccc1)C1CCCCC1 (centres undefined)
inactive: Potency [1] | Potency [2] | Potency [3] | Potency [4] | Potency [5] | fluorescence, relative to Rose Bengal [7] 0.15% [at 18.6 µM] | fluorescence, % of fluorescein control [8] 0.0313% [at 18.6 µM] | fluorescence, % of triamterene [9] 0.0017% [at 18.6 µM] | fluorescence, % of fluorescent control [10] -0.0138% [at 18.6 µM] | fluorescence, % of fluorescein [11] 6.8e-05% [at 18.6 µM] | fluorescence, % of fluorescent control [12] -0.0085% [at 18.6 µM] | activity change [13] 0.0202% [at 18.6 µM] | fluorescence, % of fluorescent control [14] -0.206% [at 18.6 µM] | fluorescence, % of Rose Bengal [15] -0.161% [at 18.6 µM] | fluorescence, % of fluorescent control [16] 0.0206% [at 18.6 µM] | fluorescence, % of fluorescein control [17] -0.0329% [at 18.6 µM] | fluorescence, % of fluorescent control [18] 0.0411% [at 18.6 µM] | Potency [19] | Potency [20]

CC(C)C[C@H](NC(=O)[C@H](CCc1ccccc1)NC(=O)CN1CCOCC1)C(=O)N[C@@H](Cc1ccccc1)C(=O)N[C@@H](CC(C)C)C(=O)[C@@]1(C)CO1
active: Potency [1] 66.8 nM | Potency [2] 106 nM | Potency [3] 335 nM | Potency [4] 211 nM
inactive: Potency [5] | outcome [7] | outcome [8] | Potency [9] | outcome [10] | outcome [11] | Potency [12] | outcome [13] | outcome [14] | outcome [15] | Potency [16] | outcome [17] | Potency [18]

O=C1c2ccccc2C(=O)C1c1ccc(Br)cc1
inactive: Potency [1] | Potency [2] | Potency [3] | Potency [4] | Potency [5] | outcome [7] | outcome [8] | Potency [9] | outcome [10] | outcome [11] | Potency [12] | outcome [13] | outcome [14] | Potency [16] | outcome [17]

CC(CCC(=O)O)C(=O)O (centres undefined)
inactive: Potency [1] | Potency [2] | Potency [3] | Potency [4] | Potency [5] | outcome [7] | outcome [8] | Potency [9] | outcome [10] | outcome [11] | Potency [12] | outcome [13] | outcome [14] | outcome [15] | Potency [16] | outcome [17] | Potency [18] | Potency [19] | Potency [20]

Cc1cccc(N(C)C(=S)Oc2ccc3c(c2)CCC3)c1
inactive: Potency [1] | Potency [2] | Potency [3] | Potency [4] | Potency [5] | outcome [7] | outcome [8] | Potency [9] | outcome [10] | outcome [11] | Potency [12] | outcome [13] | outcome [14] | outcome [15] | Potency [16] | outcome [17] | Potency [18] | Potency [19]

C=C1C[C@@]23CC[C@H]4[C@@](C)(CCC[C@@]4(C)C(=O)O[C@@H]4O[C@H](CO)[C@@H](O)[C@H](O)[C@H]4O)[C@@H]2CC[C@]1(O[C@@H]1O[C@H](CO)[C@@H](O)[C@H](O[C@@H]2O[C@H](CO)[C@@H](O)[C@H](O)[C@H]2O)[C@H]1O[C@@H]1O[C@H](CO)[C@@H](O)[C@H](O)[C@H]1O)C3
inactive: Potency [1] | Potency [2] | Potency [3] | Potency [4] | Potency [5] | Potency [6] | outcome [7] | outcome [8] | Potency [9] | outcome [10] | outcome [11] | Potency [12] | outcome [13] | outcome [14] | outcome [15] | Potency [16] | outcome [17] | Potency [19]
